# Test results as given in PubChem BioAssay (Tox21).
# Records with an inconclusive call do not appear. Calls of active or inactive are those of the source. Calls follow the shape of the dose curve; as a rule, active = well fitted cell-killing curve with a large enough effect in the repeat runs; inconclusive = weak or mixed curves, or effect the other way; inactive = flat fitted curve, though single readings scatter.
# Assay: qHTS assay to identify small molecule antagonists of the androgen receptor (AR) signaling pathway using the MDA cell line - cell viability counter screen (AID 743041; also: nearly all actives have a fitted effect of over 45% in size)
# Conditions: MDA-kb2 viability, CellTiter-Fluor, 16 h, cells co-treated with R1881 androgen agonist; series mostly up to 70.3 µM; viability change, negative = cytotoxic: at the top concentration
# Text: National Center for Advancing Translational Sciences [NCATS]
# NIH Chemical Genomics Center [NCGC]
# U.S. Environmental Protection Agency [EPA]
# National Institutes of Environmental Health Sciences [NIEHS]
# National Toxicology Program [NTP]
# U.S. Food and Drug Administration [FDA]
# Androgen receptor (AR), a nuclear hormone receptor, plays a critical role in AR-dependent prostate cancer and other androgen related diseases. Endocrine disrupting chemicals (EDCs) and their interactions with steroid hormone receptors like AR may cause disruption of normal endocrine function as well as interfere with metabolic homeostasis, reproduction, developmental and behavioral functions. To identify the compounds that inhibit AR signaling, MDA-kb2 AR-luc cell line (from ATCC, deposited by Wilson et al.) was used to screen the Tox21 10K compound library. MDA-kb2 AR-luc cell line is human breast carcinoma cell line that was stably transfected with a luciferase reporter gene under control of the MMTV promoter containing response elements for both androgen receptor (AR) and glucocorticoid receptor (GR). The cytotoxicity of the Tox21 compound library against the MDA-kb2 AR-luc cell line was tested in parallel by measuring the cell viability using CellTiter-Fluor assay (Promega, Madison, WI) in the same wells.
# Tox21 Assay Protocol Summary:
# MDA-kb2 AR-luc cells were dispensed at 3,000 cells/4 uL/well of culture medium into white wall/solid-bottom 1536-well plates using a Multidrop Combi (ThermoFisher Scientific, Waltham, MA) dispenser. After the assay plates were incubated at a 37C and 0% CO2 for 5 hr, 23 nL of compounds dissolved in DMSO, positive controls or DMSO only was transferred to the assay plate by a Pintool station (Kalypsys, San Diego, CA), followed by addition of 1 uL of agonist (R1881) in culture medium using a Bioraptr Flying Reagent Dispenser (FRD) workstation (Beckman Coulter, Indianapolis, IN, USA). The plates were incubated at a 37C and 0% CO2 for 16 h. After 15.5 h incubation, 1uL of CellTiter-Fluor reagent (Promega) was added using a Bioraptr FRD to each plate for measuring cytotoxicity. The fluorescence intensity was quantified on a ViewLux plate reader (PerkinElmer, Shelton, CT) following 30 min incubation at 37C and 0% CO2.
# % is scaled to controls: 0 for no effect and ±100 for the full control effect; potency is read from the fitted curve at half-maximal effect.
SMILES,"viability change, negative = cytotoxic",Potency
COc1cccc(Br)c1,0.18% (inactive),
CCCCCCC(=O)OCC,11.2% (inactive),
Nc1ccc2cc(S(=O)(=O)O)ccc2c1,6.34% (inactive),
CCO[Si](C)(OCC)OCC,10.4% (inactive),
N#CCc1ccccc1[N+](=O)[O-],0.221% (inactive),
CCCCC=O,-1.45% (inactive),
Oc1cc(O)c2c(c1)O[C@H](c1ccc(O)c(O)c1)[C@H](O)C2,-8.1% (inactive),
CC(C)c1cccc(O)c1,1.94% [at 95 µM] (inactive),
OCC(O)[C@@H](O)[C@H](O)[C@H](O)CO[C@H]1O[C@H](CO)[C@@H](O)[C@H](O)[C@H]1O (stereo not given in full),-1.21% (inactive),
Cn1cnc2c(=O)[nH]c(N)nc21,-9.68% (inactive),
C=CC(=O)N1CCOCC1,3.92% (inactive),
COC(=O)[C@H]1[C@H]2C[C@@H]3c4[nH]c5cc(OC)ccc5c4CCN3C[C@H]2C[C@@H](OC(=O)COc2ccc(OC)cc2)[C@@H]1OC,7.52% (inactive),
Nc1[nH]c(=O)ncc1F,7.37% [at 32.5 µM] (inactive),
CC(C)[N+](C)(C)CC(O)COc1cccc2ccccc12 (stereo not given),3.64% (inactive),
CCCCNc1ccccc1,5.63% (inactive),
O=S(=O)(O)c1ccccc1O,1.16% (inactive),
CCC(C(=O)NC(N)=O)c1ccccc1 (stereo not given),,inactive
CC(=O)OC(C)(C)C,7.9% (inactive),
Nc1cc(C(Cl)=C(Cl)Cl)c(S(N)(=O)=O)cc1S(N)(=O)=O,,inactive
O=[N+]([O-])c1ccc(CCO)cc1,0.212% (inactive),

SMILES,"viability change, negative = cytotoxic",Potency
CC(C)[C@H](N)C(=O)OCCOCn1cnc2c(=O)[nH]c(N)nc21,5.35% (inactive),
CC(C)=CC(=O)O,-1.55% (inactive),
CC(C)(C)CC(C)(C)N,1.8% (inactive),
CCCCCCCCCCCl,2.44% [at 95 µM] (inactive),
CC(C)CCCC(C)CCCC(C)CCCCC(C)CCCC(C)CCCC(C)C (stereo not given),-0.932% (inactive),
NCCNC(=O)c1ccc(Cl)cn1,-2.85% (inactive),
CCCCCCOC(=O)c1ccccc1O,-0.535% (inactive),
COC(=O)CCCCCCCCC(=O)OC,-0.875% [at 95 µM] (inactive),
N#CC1(O)CCCCC1,0.277% [at 95 µM] (inactive),
C1COCCO1,-9.01% [at 95 µM] (inactive),
CO[Si](OC)(OC)OC,-2.94% (inactive),
COc1cc(C(=O)N2CCOCC2)cc(OC)c1OC,,inactive
CC(C)(O)Cc1ccccc1,1.05% (inactive),
O=[N+]([O-])c1ccc(Oc2ccc([N+](=O)[O-])cc2)cc1,3.59% [at 95 µM] (inactive),
CCC(C)(C)C1CCC(OC)CC1 (stereo not given),0.094% (inactive),
O=C(O)c1cccc(C(=O)O)n1,4.83% (inactive),
C[C@H]1O[C@@H](n2cc(F)c(=O)[nH]c2=O)[C@H](O)[C@@H]1O,-1.06% (inactive),
CCCCCCCCN(C)CCCCCCCC,-1.99% [at 95 µM] (inactive),
CCOC(=O)Cn1c(=O)sc2cccc(Cl)c21,-0.979% (inactive),
CN(C)C(=O)C(CCN1CCC(O)(c2ccc(Cl)cc2)CC1)(c1ccccc1)c1ccccc1,,24.8 µM (active)
